Where “and” joins values, the source holds several entries; their conditions need not be identical. Identical values can stand only once. The whole screen tested about 5,500 compounds, of which about 2,000 (36%) were called active. Another 18% or so got no clear call; they are omitted. Cut-off read from the data, not from the text of the source: active = normalized growth mostly below about 0.91 (no sharp cut-off); inconclusive = no clear call, values can overlap the other calls; inactive = mostly above about 0.92. The list shows a part of the results.
Experiment: chemical genetic growth profiling, strain panel (AID 1159580);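 note: tested at 20 µM; growth read once vehicle control cultures reached saturation at 30 °C; 1 = growth at the plate median or of vehicle wells; lower values mean less growth of the strain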
Details: S. cerevisiae deletion strains, growth OD

Measured: normalized growth

COC1C(O)C(O)C(O)[C@@H](O)C1O (some centres undefined)
inactive: locus YAL013W, strain DEP1, stronger effect = lower value 1.01 | locus YAL021C, strain ccr4, stronger effect = lower value 0.967 | locus YAL026C, strain drs2, stronger effect = lower value 0.978 | locus YAL030W, strain snc1, stronger effect = lower value 0.976 | locus YBL061C, strain skt5, stronger effect = lower value 0.971 | locus YBR009C, strain hhf1, stronger effect = lower value 0.98 | locus YBR021W, strain FUR4, stronger effect = lower value 1.03 | locus YBR023C, strain chs3, stronger effect = lower value 0.966 | locus YBR171W, strain sec66, stronger effect = lower value 0.978 | locus YBR229C, strain ROT2, stronger effect = lower value 1.01 | locus YBR231C, strain swc5, stronger effect = lower value 0.978 | locus YBR279W, strain paf1, stronger effect = lower value 0.982 | locus YCL011C, strain gbp2, stronger effect = lower value 0.976 | locus YCL016C, strain dcc1, stronger effect = lower value 0.968 | locus YCL029C, strain bik1, stronger effect = lower value 1.02 | locus YCL061C, strain MRC1, stronger effect = lower value 0.97 | locus YCL069W, strain vba3, stronger effect = lower value 0.98 | locus YCR088W, strain abp1, stronger effect = lower value 0.976 | locus YDL005C, strain med2, stronger effect = lower value 0.949 | locus YDL035C, strain GPR1, stronger effect = lower value 1.02 | locus YDL074C, strain BRE1, stronger effect = lower value 1.06 | locus YDL101C, strain DUN1, stronger effect = lower value 1.01 | locus YDL134C, strain PPH21, stronger effect = lower value 1 | locus YDL185W, strain tfp1, stronger effect = lower value 1.01 | locus YDL192W, strain arf1, stronger effect = lower value 1.03 | locus YDR001C, strain nth1, stronger effect = lower value 0.964 | locus YDR069C, strain doa4, stronger effect = lower value 0.981 | locus YDR101C, strain arx1, stronger effect = lower value 1.04 | locus YDR137W, strain rgp1, stronger effect = lower value 0.98 | locus YDR150W, strain NUM1, stronger effect = lower value 1.01 | locus YDR159W, strain sac3, stronger effect = lower value 1.06 | locus YDR162C, strain NBP2, stronger effect = lower value 1.01 | locus YDR195W, strain ref2 1.01 | locus YDR297W, strain sur2, stronger effect = lower value 0.977 | locus YDR318W, strain mcm21, stronger effect = lower value 1.02 | locus YDR334W, strain swr1, stronger effect = lower value 0.966 | locus YDR335W, strain msn5, stronger effect = lower value 0.972 | locus YDR388W, stronger effect = lower value 1.02 | locus YDR392W, strain spt3, stronger effect = lower value 0.909 | locus YDR502C, strain sam2, stronger effect = lower value 1.05 | locus YEL003W, strain gim4, stronger effect = lower value 0.974 | locus YEL037C, strain rad23, stronger effect = lower value 0.968 | locus YEL061C, strain CIN8 (second series), stronger effect = lower value 0.971 | locus YEL061C, strain CIN8, stronger effect = lower value 1.01 | locus YER015W, strain faa2, stronger effect = lower value 0.984 | locus YER016W, strain bim1, stronger effect = lower value 0.977 | locus YER110C, stronger effect = lower value 1.02 | locus YER111C, strain swi4, stronger effect = lower value 0.961 | locus YER155C, strain BEM2 (second series), stronger effect = lower value 0.971 | locus YER155C, strain BEM2, stronger effect = lower value 1.01 | locus YER167W, strain BCK2, stronger effect = lower value 1.01 | locus YFR010W, strain ubp6, stronger effect = lower value 0.951 | locus YGL078C, strain dbp3, stronger effect = lower value 1.02 | locus YGL086W, strain mad1, stronger effect = lower value 1.05 | locus YGL167C, strain pmr1, stronger effect = lower value 0.977 | locus YGL173C, strain kem1, stronger effect = lower value 0.964 | locus YGL227W, strain vid30, stronger effect = lower value 0.973 | locus YGL240W, strain doc1, stronger effect = lower value 1 | locus YGL248W, strain PDE1, stronger effect = lower value 1.01 | locus YGL253W, strain hxk2, stronger effect = lower value 0.966 | locus YGR078C, strain PAC10, stronger effect = lower value 1 | locus YGR135W, strain pre9, stronger effect = lower value 1.01 | locus YGR252W, strain gcn5, stronger effect = lower value 0.972 | locus YHR013C, strain ard1, stronger effect = lower value 0.948 | locus YHR027C, strain rpn1, stronger effect = lower value 0.999 | locus YHR030C, strain SLT2, stronger effect = lower value 0.999 and 0.933 | locus YHR079C, strain IRE1 (second series), stronger effect = lower value 1.03 | locus YHR079C, strain IRE1, stronger effect = lower value 0.925 | locus YHR094C, strain hxt1, stronger effect = lower value 1.04 | locus YHR129C, strain ARP1, stronger effect = lower value 1.01 | locus YHR142W, strain chs7, stronger effect = lower value 0.928 | locus YHR200W, strain rpn10, stronger effect = lower value 1.03 | locus YIL066C, strain RNR3, stronger effect = lower value 1.01 | locus YIL073C, strain SPO22, stronger effect = lower value 1.09 | locus YIL125W, strain kgd1, stronger effect = lower value 1.01 | locus YIR030C, strain dcg1, stronger effect = lower value 1.02 | locus YJL092W, strain hpr5, stronger effect = lower value 0.975 | locus YJL095W, strain BCK1 (second series), stronger effect = lower value 0.975 | locus YJL095W, strain BCK1, stronger effect = lower value 1 | locus YJL115W, strain asf1, stronger effect = lower value 0.971 | locus YJL129C, strain trk1, stronger effect = lower value 0.938 | locus YJL134W, strain LCB3, stronger effect = lower value 0.999 | locus YJL154C, strain vps35, stronger effect = lower value 0.964 | locus YJL164C, strain tpk1, stronger effect = lower value 0.974 | locus YJL166W, strain qcr8, stronger effect = lower value 0.98 | locus YJL168C, strain set2, stronger effect = lower value 1.02 | locus YJL187C, strain SWE1 (second series), stronger effect = lower value 1.01 | locus YJL187C, strain SWE1, stronger effect = lower value 0.977 | locus YJR043C, strain POL32, stronger effect = lower value 0.989
